Assays:
Experiment in all cases: PBM binding z-score (relative to random genomic background probes); higher = stronger binding; sequences stand for … in GC…GCGATTGACAGCGTAGAATGAAGG
[1] = test system: PPARg:RXRa DBDmut IVT, anti-RXR (DBD mutation: RXRa K156A/R161A, NR concentration 270 nM, RXRa partner concentration 90 nM)
Outline: (§1)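 On custom Agilent 4×180K arrays, double-stranded probes with 34-nt variable regions carried direct-repeat seeds, single-nucleotide variants, half-site ablations or random human genomic background. Ligand-free nuclear receptor dimers were applied for 1 h, and binding was read with antibodies against each partner (one per run). Binding z-scores come from regression-normalized fluorescence, with the random background probes as reference.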

[2] = test system: PPARg:RXRa IVT, anti-PPARg (NR concentration 270 nM, RXRa partner concentration 90 nM)
Outline: as §1

[3] = test system: PPARg DBDmut:RXRa IVT, anti-PPARg (DBD mutation: PPARg1 K132A/R137A, NR concentration 270 nM, RXRa partner concentration 90 nM)
Outline: as §1

[4] = test system: PPARg DBDmut IVT, anti-PPARg (DBD mutation: PPARg1 K132A/R137A, NR concentration 270 nM)
Outline: as §1

[5] = test system: PPARg homodimer (NR concentration 180 nM)
Outline: as §1

[6] = test system: PXR:RXRa (NR concentration 270 nM, RXRa partner concentration 90 nM)
Outline: as §1

[7] = test system: PXR homodimer (NR concentration 270 nM)
Outline: as §1

[8] = test system: RARa:RXR (NR concentration 270 nM, RXRa partner concentration 90 nM)
Outline: as §1

[9] = test system: RARa homodimer (NR concentration 270 nM)
Outline: as §1

[10] = test system: RARb:RXRa (NR concentration 270 nM, RXRa partner concentration 90 nM)
Outline: as §1

Sequence	PBM binding z-score [1]	PBM binding z-score [2]	PBM binding z-score [3]	PBM binding z-score [4]	PBM binding z-score [5]	PBM binding z-score [6]	PBM binding z-score [7]	PBM binding z-score [8]	PBM binding z-score [9]	PBM binding z-score [10]
AAAGACAGGTGAGTGAAGGTAACTCAGCTGGACG	0.772	0.948	0.86	-0.373	0.59	-0.0597	0.232	0.219	0.262	0.715
CGAACTTGGTCATTGACAGGACAGTGAATAGTAA	0.617	0.897	0.111	0.232	0.209	0.0575	0.147	0.48	0.507	0.912
TCATATCGGTAATACAGGTGAAAGTCGGCATCTA	2.51	1.96	1.47	0.852	1.2	0.46	0.585	0.605	1.17	0.527
ATATGTAGGTTATCGGGTCATTCACTTTGCGCAT	7.73	7.65	4.35	2.87	2.48	3.44	1.07	4.15	2.17	2.64
GCTGCTAGGTCAGGTTGGTCAGTTAACGGGTACG	2.8	2.15	-1	-0.445	0.781	0.391	0.149	0.719	-0.401	3.21
TCTGCTAGGTCAGTTGGTCGGCTAACGAGCTGCC	2.4	2.52	-0.323	0.245	-0.547	-0.0242	-0.996	0.254	-0.776	3.2
AGAACGACGGCAATGAGTTGATAGCACGGGTGGC	-0.438	-0.402	-0.484	-0.862	-0.865	-0.631	-0.242	-0.819	-0.419	-0.448
ATATGTAGGTTACTTCCGGGTCATTCAGGCTATG	7.27	7	2.25	1.76	2.39	3.68	1.81	3.76	0.485	2.36
ATCTCTAGGTAAGATTCAGTTCAGTGAAGAACGC	0.989	0.954	0.543	0.745	0.75	0.994	1.17	0.657	1.15	0.123
ACTAGCGGGCCAAGTTTGGGTCACTCAAACAAAG	0.418	0.997	-0.878	-0.789	0.424	0.722	-0.623	1.51	-1.37	1.64
ATACGTAGGTTAAGGGTCATTCAGGTTGGTTCGC	1.41	3.8	0.783	0.775	3.98	5.7	2.65	6.55	2.24	3.7
CAAACTATGTCAAGAGGTCAAAGTCCGCTTCCCG	4.61	4.88	1.22	0.601	4.01	5.64	2.84	6.21	2.09	4.3
GGAACGAGGGCAAACTTGATAGCATCTGTCGACG	4.42	3.21	0.0378	-0.343	0.366	0.618	0.169	0.525	-0.264	2.16
ACTATTAGTTGAGACGAGGGCAATCGATAGGTTG	0.458	0.2	0.805	0.52	0.357	1.46	0.418	1.25	0.603	0.918
TTTTGTAGATCAGCAGGTTAAGAAAGCTGGCCAA	0.508	1.04	-0.105	0.632	0.357	0.0195	-0.117	0.084	0.0423	0.0903
TGTCAAAGTTCAAAGGTAACGAAAGTATCCACAC	0.62	4.53	1.27	1.66	3.32	5.76	3.79	6.83	1.29	5.22
TCTCGGAGGACACGAAAGCTCAGAGCTCGACATC	1.28	0.237	-0.991	-1.02	-0.895	-0.392	-0.855	-0.157	-0.395	1.31
TTACCAAGGTAAGCTGAGGTCGTTGATCCAACTC	-0.0286	0.407	-0.293	-0.159	-0.361	3.52	0.144	1.9	-1.52	0.571
TCACATAGGTAATACAGGTGAAAGTCGGCATCTA	2.54	1.8	1.44	0.888	0.824	0.746	0.212	1.26	0.821	0.68
TCATATAGCTAAAAGGTGAAAGTCGGTGTGGTAA	2.08	0.996	0.333	0.116	0.824	0.793	0.353	1.37	0.703	1.5
TCTTGTAGATCAATAGAGGCTAAGAAAGTGCGCT	1.51	0.473	0.414	0.266	0.0391	0.573	0.17	0.468	-0.133	0.203
CGTCCAAGGTCTGAGAGGTCAGTGAATGCCGAGT	0.28	0.77	-0.424	-1.57	1.81	2.94	1.65	2.79	0.0831	3.24
ATCTCTAGGTAACCAAGTACAGTGAATGCCGAAC	3.29	3.07	1.88	1.42	0.713	0.0867	0.597	-0.0145	1.1	0.347
GTACCAAGGTGAATAGGTCGATGATGAGTAGGCG	1.55	2.61	0.551	-0.172	1.08	0.477	0.109	1.13	0.983	2.01
TCTAGTTGGTCACGGAGGTCACACATGACGGGTA	2.5	4.34	1.38	0.722	2.93	4.71	1.67	4.56	1.18	4.01
